Assay results from PubChem BioAssay (EPA / NIEHS).
Calls of active or inactive are those of the source. How the source made its calls: active means hit-call score of the fitted dose curve at least 0.9, where 1 is the maximum; inactive means score below 0.9.

Columns and labels:
[1] = ATG_CRE_CIS: Attagene CIS-FACTORIAL HepG2 Assay for human cAMP Responsive Element (CRE) binding protein 3 (AID 2282926); details: HepG2 CRE cis-reporter, Attagene multiplexed mRNA; actives raise or lower the signal
Outline: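 Endogenous CRE-binding activity in HepG2 is reported through a cis-regulated transfected reporter. Following a day of exposure, mRNA levels are determined by reverse transcription PCR and fluorescent fragment analysis; fits run in both directions versus DMSO.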

[2] = target: CCAAT/enhancer-binding protein beta (Homo sapiens) (UniProt P17676); assay: ATG_C_EBP_CIS: Attagene CIS-FACTORIAL HepG2 Assay for human CCAAT/Enhancer Binding Protein (C/EBP) beta (AID 2282927); details: HepG2 Attagene cis-factorial transcription factor reporter; actives raise or lower the signal
Outline: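 Endogenous C/EBPb-driven reporter transcripts measured in transfected human HepG2 cells at 24 h via RT-PCR and capillary electrophoresis of labelled fragments. Activity fitted in both directions relative to DMSO baseline.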

[3] = ATG_CMV_CIS: Attagene CIS-FACTORIAL HepG2 Assay for human CMV (Internal Marker) (AID 2282928); details: HepG2 CMV promoter reporter, transcription factor profiling; actives raise or lower the signal;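 further: endpoint acts as a background internal control marker rather than a target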
Outline: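 After transient transfection of HepG2 with reporter transcription units driven by cis-regulatory promoters, cells receive test chemical for 24 h. Labeled reporter amplicons, digested with HpaI, are sized and quantified by capillary electrophoresis against DMSO.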

[4] = ATG_DR4_LXR_CIS: Attagene CIS-FACTORIAL HepG2 Assay for human Liver X Receptor (LXR), DR4 submotif (AID 2282929); details: HepG2 Attagene DR4 cis-reporter, mRNA transcription; actives raise or lower the signal
Outline: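 HepG2, transient MRTU transfection, cis-element (DR4) promoter; 24 h compound exposure; total RNA → oligo(dT) RT → PCR → 6-FAM primer extension → HpaI cut → CE. Gain/loss vs DMSO, bidirectional fit.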

[5] = target: Aryl hydrocarbon receptor (Homo sapiens) (UniProt P35869); assay: ATG_Ahr_CIS: Attagene CIS-FACTORIAL HepG2 Assay for human Aryl Hydrocarbon Receptor (Ahr) (AID 2282930); details: HepG2 AhR cis-factorial reporter transcription; actives raise or lower the signal
Outline: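 Reporter mRNA levels, quantified by RT-PCR and fluorescent capillary electrophoresis, reflect endogenous AhR transcriptional activity in HepG2 cells carrying transfected cis-promoter reporter constructs. Readout at 24 h post-dose; gain or loss fitted against DMSO baseline.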

[6] = ATG_AP_2_CIS: Attagene CIS-FACTORIAL HepG2 Assay for human Activator Protein 2 (AP-2) (AID 2282932); details: HepG2 AP-2 cis-reporter, Attagene transcription factor profiling; actives raise or lower the signal
Outline: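 Step one: transient transfection of HepG2 with reporter transcription units. Step two: 24 h chemical exposure. Step three: RNA extraction, RT-PCR, labelled fragment analysis by capillary electrophoresis; DMSO serves as baseline.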

[7] = ATG_BRE_CIS: Attagene CIS-FACTORIAL HepG2 Assay for human Bone Morphogenetic Protein (BMP) Response Element (BRE) (AID 2282933); details: HepG2 BMP response element reporter, Attagene transcription factor profiling; actives raise or lower the signal
Outline: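 HepG2 cells transiently transfected with CIS reporter units (endogenous TF activity, BMP response element), dosed 24 h. Reporter mRNA quantified by RT-PCR, fluorescent labelling and capillary electrophoresis; bidirectional fit vs DMSO baseline.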

[8] = target: Retinoic acid receptor alpha (Homo sapiens) (UniProt P10276); assay: ATG_DR5_RAR_CIS: Attagene CIS-FACTORIAL HepG2 Assay for human Retinoic Acid Receptor Alpha (RARE), DR5 submotif (AID 2282934); details: HepG2 Attagene cis-factorial RARE DR5 reporter, mRNA; actives raise or lower the signal
Outline: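 Reporter transcripts from a DR5-regulated unit, measured via RT-PCR plus capillary electrophoresis, reflect endogenous RAR activity in transiently transfected human HepG2 liver cells. Exposure lasted 24 h; gain or loss of signal scored against DMSO.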

[9] = target: Transcription factor E2F1 (Homo sapiens) (UniProt Q01094); assay: ATG_E2F_CIS: Attagene CIS-FACTORIAL HepG2 Assay for human E2F Transcription Factor 1 (AID 2282935); details: HepG2 Attagene cis-reporter, E2F reporter RNA transcripts; actives raise or lower the signal
Outline: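 Total RNA from 24 h-treated, reporter-transfected HepG2 cells undergoes DNase I treatment, oligo(dT) reverse transcription, PCR and 6-FAM primer extension before capillary electrophoresis.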

[10] = ATG_E_Box_CIS: Attagene CIS-FACTORIAL HepG2 Assay for human Enhancer Box (E-box) (AID 2282936); details: HepG2 E-box cis-reporter transcription, actives raise or lower the signal
Outline: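 DMSO served as negative control and baseline for bidirectional fitting. Human hepatoma HepG2 cells, transiently transfected with cis-reporter constructs, were dosed 24 h; reporter mRNA read by RT-PCR and capillary electrophoresis.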

[11] = ATG_M_61_CIS: Attagene CIS-FACTORIAL HepG2 Assay for M61 Transcription Factor (Internal Marker) (AID 2282937); details: HepG2 Attagene CIS-FACTORIAL M61 internal marker reporter; actives raise or lower the signal
Outline: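 Human liver HepG2, transient MRTU transfection (cis promoter elements), 24 h compound. Total RNA → oligo(dT) RT → PCR → FAM label → HpaI → CE. Internal background marker; bidirectional fitting, DMSO = baseline.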

[12] = ATG_EGR_CIS: Attagene CIS-FACTORIAL HepG2 Assay for human Early Growth Response 1 (EGR1) (AID 2282938); details: HepG2 Attagene CIS-FACTORIAL EGR reporter mRNA; actives raise or lower the signal
Outline: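 Transient transfection of human HepG2 with multiple cis-regulated reporter units, chemical exposure 24 h, total RNA isolated. Reverse transcription, PCR, fluorescent labelling and capillary electrophoresis quantify reporter transcripts; activity fitted bidirectionally against DMSO.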

[13] = ATG_M_19_CIS: Attagene CIS-FACTORIAL HepG2 Assay for M19 Transcription Factor (Internal Marker) (AID 2282939); details: HepG2 Attagene CIS-FACTORIAL M19 internal marker reporter; actives raise or lower the signal
Outline: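 HepG2 cells transiently transfected with cis-regulated multiplexed reporter units, dosed 24 h. Reporter mRNA quantified by RT-PCR and capillary electrophoresis; internal background marker fitted bidirectionally versus DMSO.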

[14] = ATG_ERE_CIS: Attagene CIS-FACTORIAL HepG2 Assay for Estrogen Response Element (ERE) (AID 2282940); details: HepG2 ERE cis-reporter, Attagene RNA transcript; actives raise or lower the signal
Outline: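 HepG2 cells transiently transfected with multiplexed cis-element reporter units, measuring endogenous transcription factor activity; ERE reporter mRNA quantified after 24 h exposure by RT-PCR, fluorescent labelling, HpaI digestion and capillary electrophoresis. Bidirectional change versus DMSO.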

[15] = ATG_AP_1_CIS: Attagene CIS-FACTORIAL HepG2 Assay for human Activator Protein 1 (AP-1) (AID 2282931); details: HepG2 Attagene cis-factorial AP-1 reporter mRNA; actives raise or lower the signal
Outline: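 Transient MRTU transfection of HepG2 → 24 h chemical treatment → RNA isolation, RT-PCR, 6-FAM labelling, HpaI digest → capillary electrophoresis. Fit: bidirectional, DMSO negative control.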

Sequence of CCAAT/enhancer-binding protein beta (Homo sapiens) (P17676 whole entry, looked up, the tested form may be a part): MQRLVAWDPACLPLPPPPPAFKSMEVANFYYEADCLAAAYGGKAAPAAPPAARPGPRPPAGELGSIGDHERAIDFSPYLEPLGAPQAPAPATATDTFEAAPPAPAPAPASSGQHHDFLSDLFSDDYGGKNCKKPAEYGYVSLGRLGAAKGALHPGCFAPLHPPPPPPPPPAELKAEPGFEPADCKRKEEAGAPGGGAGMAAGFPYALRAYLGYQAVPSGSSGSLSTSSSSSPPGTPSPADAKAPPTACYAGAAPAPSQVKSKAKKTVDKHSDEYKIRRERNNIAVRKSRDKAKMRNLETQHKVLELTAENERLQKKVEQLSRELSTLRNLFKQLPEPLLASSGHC
Sequence of Retinoic acid receptor alpha (Homo sapiens) (P10276 whole entry, looked up): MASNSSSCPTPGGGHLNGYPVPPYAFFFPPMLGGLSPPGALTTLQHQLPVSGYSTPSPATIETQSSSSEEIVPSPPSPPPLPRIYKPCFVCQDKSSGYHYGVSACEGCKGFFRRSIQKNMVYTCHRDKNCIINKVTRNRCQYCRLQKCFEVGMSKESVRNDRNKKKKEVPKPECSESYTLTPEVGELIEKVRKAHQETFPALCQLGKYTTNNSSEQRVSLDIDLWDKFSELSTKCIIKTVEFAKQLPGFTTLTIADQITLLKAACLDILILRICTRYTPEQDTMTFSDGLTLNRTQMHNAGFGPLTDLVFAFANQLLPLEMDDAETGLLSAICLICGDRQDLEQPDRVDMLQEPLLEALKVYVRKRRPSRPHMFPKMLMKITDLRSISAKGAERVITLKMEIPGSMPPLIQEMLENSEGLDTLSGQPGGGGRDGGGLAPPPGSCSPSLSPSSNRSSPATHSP
Sequence of Transcription factor E2F1 (Homo sapiens) (Q01094 whole entry, looked up): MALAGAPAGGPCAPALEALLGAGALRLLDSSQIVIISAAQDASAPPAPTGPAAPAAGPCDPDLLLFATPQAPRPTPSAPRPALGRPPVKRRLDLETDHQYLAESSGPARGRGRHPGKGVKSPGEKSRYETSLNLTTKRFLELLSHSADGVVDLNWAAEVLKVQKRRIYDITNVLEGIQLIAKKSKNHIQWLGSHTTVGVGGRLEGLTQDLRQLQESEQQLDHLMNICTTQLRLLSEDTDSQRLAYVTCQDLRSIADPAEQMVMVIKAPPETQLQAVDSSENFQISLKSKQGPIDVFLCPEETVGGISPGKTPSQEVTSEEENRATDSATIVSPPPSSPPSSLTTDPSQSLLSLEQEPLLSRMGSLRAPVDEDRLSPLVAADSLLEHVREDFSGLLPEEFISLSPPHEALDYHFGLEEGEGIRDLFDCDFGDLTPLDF
Sequence of Aryl hydrocarbon receptor (Homo sapiens) (P35869 whole entry, looked up): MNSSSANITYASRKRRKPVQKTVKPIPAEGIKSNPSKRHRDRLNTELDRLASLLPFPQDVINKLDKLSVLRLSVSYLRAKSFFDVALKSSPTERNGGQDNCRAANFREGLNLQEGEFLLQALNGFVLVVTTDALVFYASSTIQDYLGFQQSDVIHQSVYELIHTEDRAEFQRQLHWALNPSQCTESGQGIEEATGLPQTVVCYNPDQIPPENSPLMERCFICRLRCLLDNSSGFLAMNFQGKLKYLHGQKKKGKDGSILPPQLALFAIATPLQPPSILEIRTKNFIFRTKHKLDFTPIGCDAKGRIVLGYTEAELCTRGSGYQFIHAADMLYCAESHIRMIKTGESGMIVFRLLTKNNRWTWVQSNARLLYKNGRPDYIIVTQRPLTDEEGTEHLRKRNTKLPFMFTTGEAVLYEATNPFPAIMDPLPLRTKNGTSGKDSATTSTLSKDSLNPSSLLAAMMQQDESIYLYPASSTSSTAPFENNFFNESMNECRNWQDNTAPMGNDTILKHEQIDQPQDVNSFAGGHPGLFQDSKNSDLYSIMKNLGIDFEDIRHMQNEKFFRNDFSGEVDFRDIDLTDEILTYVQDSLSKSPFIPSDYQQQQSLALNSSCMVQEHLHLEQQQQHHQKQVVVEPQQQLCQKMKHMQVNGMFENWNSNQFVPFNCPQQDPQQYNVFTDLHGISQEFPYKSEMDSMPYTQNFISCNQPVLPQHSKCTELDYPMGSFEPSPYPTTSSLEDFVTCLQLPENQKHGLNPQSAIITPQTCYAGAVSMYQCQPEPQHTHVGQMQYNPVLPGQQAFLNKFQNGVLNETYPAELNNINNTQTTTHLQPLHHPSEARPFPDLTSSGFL

Structure (SMILES) | outcome [1] | outcome [2] | outcome [3] | outcome [4] | outcome [5] | outcome [6] | outcome [7] | outcome [8] | outcome [9] | outcome [10] | outcome [11] | outcome [12] | outcome [13] | outcome [14] | AC50 [3] | outcome [15] | AC50 [14] | AC50 [5]
O=C(O)COc1ccc(Cl)cc1 | inactive | inactive | inactive | inactive | inactive | inactive | inactive | inactive | inactive | inactive | inactive | inactive | inactive | inactive |  |  |  | 
Oc1ccc(Cc2ccc(O)cc2)cc1 | inactive | inactive |  | inactive | inactive | inactive | inactive | inactive | inactive | inactive | inactive | inactive | inactive |  | 77.1 µM (active) | inactive | 0.774 µM (active) | 
C[C@H]1C(=O)O[C@@H]2CCN3CC=C(COC(=O)[C@](C)(O)[C@]1(C)O)[C@H]23 | inactive | inactive | inactive | inactive | inactive | inactive | inactive | inactive | inactive | inactive | inactive | inactive | inactive | inactive |  |  |  | 
CCCCN(CCCC)C(=S)[S-].CCCCN(CCCC)C(=S)[S-].[Ni+2] | inactive | inactive | inactive | inactive | inactive | inactive | inactive | inactive | inactive | inactive | inactive | inactive | inactive | inactive |  | inactive |  | 
CCNc1nc(NCC)nc(SC)n1 | inactive | inactive | inactive | inactive | inactive | inactive | inactive | inactive | inactive | inactive | inactive | inactive | inactive | inactive |  | inactive |  | 
CC1(C)[C@H](C(=O)O[C@H](C#N)c2cccc(Oc3ccccc3)c2)[C@@H]1/C=C(\Cl)C(F)(F)F | inactive | inactive | inactive | inactive | inactive | inactive | inactive |  | inactive | inactive | inactive | inactive | inactive |  |  | inactive |  | 
C=CCN=C=S | inactive | inactive | inactive | inactive | inactive | inactive | inactive | inactive | inactive | inactive | inactive | inactive | inactive | inactive |  | inactive |  | 
CC(c1ccc(O)cc1)c1ccc(O)cc1 | inactive | inactive | inactive | inactive | inactive | inactive | inactive | inactive | inactive | inactive | inactive | inactive | inactive |  |  | inactive | 0.701 µM (active) | 
O=C(NC(=O)c1c(F)cccc1F)Nc1ccc(Cl)cc1 | inactive | inactive | inactive | inactive |  | inactive | inactive | inactive | inactive | inactive | inactive | inactive | inactive | inactive |  |  |  | 19.6 µM (active)
